Source: PubChem (National Center for Advancing Translational Sciences (NCATS))
An excerpt weighted towards active compounds, which were near 2.4% of everything screened.
Pol iota inh: DNA polymerase iota (human) inhibition. Pol iota fluorescent replication assay, 10 min. Potency, µM (series often up to 115 µM), without a hit: at the highest dose activity, negative = inhibition, actives largely listed as inhibitors. Q9UNA4. 1% of 390,000 active
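Fluorescent replication assay read twice, at 0 min and 10 min after adding 50 nM (final) substrate. Enzyme (10 nM) and compounds were first incubated 15 min at room temperature; enzyme-free buffer wells were negative controls.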
POLH inh: DNA polymerase eta (human) inhibition; recombinant Pol eta, fluorescent DNA replication assay; Potency, µM (top dose mostly 114 µM), for inactives: at the top dose activity change, negative = inhibition, usual class: inhibitors; 1.2% of 390,000 active; note: % is set by controls: 0 for no effect and ±100 for the full control effect
Target sequence (Q9Y253 whole entry, looked up): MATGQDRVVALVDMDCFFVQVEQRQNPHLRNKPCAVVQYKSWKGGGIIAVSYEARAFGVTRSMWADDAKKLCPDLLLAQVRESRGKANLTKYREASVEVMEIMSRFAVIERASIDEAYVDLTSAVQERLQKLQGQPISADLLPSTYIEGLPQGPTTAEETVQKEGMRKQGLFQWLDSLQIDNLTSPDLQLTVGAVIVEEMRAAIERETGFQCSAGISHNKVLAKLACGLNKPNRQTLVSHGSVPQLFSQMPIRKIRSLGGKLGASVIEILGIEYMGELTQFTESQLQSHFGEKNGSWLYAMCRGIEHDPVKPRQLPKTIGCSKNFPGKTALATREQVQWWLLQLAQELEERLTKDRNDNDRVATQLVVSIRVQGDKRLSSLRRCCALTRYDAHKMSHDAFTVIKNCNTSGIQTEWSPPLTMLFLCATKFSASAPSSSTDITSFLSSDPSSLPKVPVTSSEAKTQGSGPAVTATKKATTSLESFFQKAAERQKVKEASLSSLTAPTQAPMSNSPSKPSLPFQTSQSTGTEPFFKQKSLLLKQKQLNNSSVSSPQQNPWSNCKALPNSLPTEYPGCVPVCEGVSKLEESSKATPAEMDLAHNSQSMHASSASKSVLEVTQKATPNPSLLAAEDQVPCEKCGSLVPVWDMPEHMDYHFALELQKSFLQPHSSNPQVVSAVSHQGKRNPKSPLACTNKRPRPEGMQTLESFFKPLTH
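Pol eta (10 nM) was preincubated with compounds for 15 min at room temperature, after which fluorescent replication substrate (50 nM final) was added to start the reaction. Fluorescence was read kinetically at 0 and 10 min.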
TDP1 inh: TDP1 (human) enzyme inhibition | recombinant TDP1, AlphaScreen DNA substrate cleavage | Potency, µM (top dose mostly 130 µM), without a hit: at the highest dose activity change, negative = inhibition, actives largely listed as inhibitors | 0.28% of 350,000 active; note: % is set by controls: 0 for no effect and ±100 for the full control effect; nearly all actives have a fitted effect of over 40% in size
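Compounds were preincubated with Tdp1 (1 nM final) for 15 min at room temperature before substrate (15 nM final) started a 5 min reaction; beads (10 ug/ml final) were then added for 10 min before AlphaScreen detection.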
Pol beta inh: blocks human DNA polymerase beta activity; AID 485314; Potency, µM (top dose mostly 114 µM), without a hit: at the top dose activity change, negative = inhibition, most hits filed as inhibitors; 1.3% of 340,000 active; P06746; Pol beta primer extension/strand displacement, fluorescence kinetic; note: % is set by controls: 0 for no effect and ±100 for the full control effect
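10 nM enzyme + cpd, 15 min RT; start with substrate 50 nM final; read 0 min and after 10 min RT. Corrected, normalized data; 4-parameter Hill curve fit.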
POLK inh: blocks human DNA polymerase kappa activity | purified Pol kappa, fluorescent DNA synthesis assay, 10 min | 0.53% of 400,000 active | Q9UBT6 | Potency, µM (top dose mostly 107 µM), inactives show top-dose activity, negative = inhibition, actives largely listed as inhibitors; note: % is set by controls: 0 for no effect and ±100 for the full control effect
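First, compounds were pin-transferred onto 10 nM Pol kappa. After 15 min at room temperature, substrate was added to 50 nM final. Fluorescence was then measured kinetically at 0 and 10 min.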
FEN1 inh: human FEN1 inhibition; P39748; Recombinant FEN1 flap cleavage, fluorescence, 15 min; Potency, µM (highest dose often 114 µM), for inactives: at the top dose activity change, negative = inhibition, usual class: inhibitors; 0.35% of 390,000 active; note: % is set by controls: 0 for no effect and ±100 for the full control effect; nearly all actives have a fitted effect of over 65% in size
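Reaction started by adding substrate (50 nM final) to 10 nM enzyme after 15 min room-temperature compound preincubation. Reads at 0 and 15 min, with data normalized and fitted to a four-parameter Hill equation.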
* hit, by the source's call; ? = inconclusive; · = no result shown; ! = repeats disagree; [ ] = another dose, or the depositor's remark. Calls come from the whole dose curve; as a rule, active = well fitted curve in the direction sought with a large enough effect; inconclusive = small, poorly fitted or top-dose-only effect, or another doubt; inactive = no such curve, though single readings can be large; an effect the other way counts as inactive or inconclusive. Potency is the fitted concentration of half-maximal effect.

SMILES | Pol iota inh | POLH inh | TDP1 inh | Pol beta inh | POLK inh | FEN1 inh
Cc1ccc2ccccc2c1C | · | · | 6% | · | · | ·
Oc1cc(Cl)cc(Cl)c1 | · | · | 4% | · | · | ·
C=C1C(=O)O[C@@H]2C[C@@H](C)[C@H]3C=CC(=O)[C@]3(O)C[C@@H]12 | ? | 32µM* | 5% | -1% | -26% | 14%
COC1=C(C)C(=O)c2c(c(COC(N)=O)c3n2C[C@@H]2[C@@H]3N2C)C1=O (stereo partly drawn) | 56µM* | · | · | · | ? | -24%
COP(=S)(OC)Oc1ccc([N+](=O)[O-])cc1 | · | · | -10%[56.1 µM] | · | -17%[60.1 µM] | ·
CCN(CC)c1ccc(/C=C2/C(=O)NC(=O)N(CC3CCCO3)C2=O)cc1 (stereo not drawn) | ? | 3% | -1% | 19% | -2% | ?
CN1C(=O)C(=Cc2ccc(N3CCCCCC3)o2)C(=O)N(C)C1=S | ? | ? | 5% | ? | -22% | -3%
CC(C)(C)c1cc(C=C(C#N)C#N)cc(C(C)(C)C)c1O | 1% | -15% | 12% | 10%[57.1 µM] | 2%[60.1 µM] | ?
OC[C@H]1O[C@@H](n2cnc3cc(Cl)c(Cl)cc32)[C@H](O)[C@H]1O | · | · | 9% | · | 10%[60.1 µM] | ·
ClC1=C(Cl)C2(Cl)C3C(Cl)C(Cl)CC3C1(Cl)C2(Cl)Cl (stereo not drawn) | · | · | -6% | · | · | ·
[O]=[Sb]([OH])([OH])[c]1ccccc1 | 20µM* | · | ? | · | 25µM* | 50µM*
O=C1NC(=O)C(=C/C=C/c2coc3ccc(Br)cc3c2=O)C(=O)N1 | · | · | 0% | 1.6µM* | · | ·
CN1C(=O)[C@]23CC4=CC=C[C@H](O)[C@H]4N2C(=O)[C@@]1(CO)SS3 | · | · | 6% | · | 3%[60.1 µM] | ·
CC/C(=C\C=C\[C@@H]1C=C[C@@H]2CCC[C@H]2[C@@H]1C(=O)c1ccc[nH]1)[C@@H]1O[C@@H]([C@@H](C)C(=O)O)CC[C@@H]1C | ? | 89µM* | 2% | ? | ? | -18%
ClC1=C(Cl)C(Cl)=C(Cl)C1=C/C=C/c1ccccc1 | 45µM* | ? | 8% | ? | ? | 7%
COc1cc2c3c(c1OC)-c1cc(O)ccc1CC3NCC2 (stereo not drawn) | -14% | -4% | 5% | -24% | -12% | 0%
COCCCn1c(N)c(C(=O)Nc2ccccc2)c2nc3ccccc3nc21 | 14µM* | -18% | 5% | 4% | -5% | -16%
C=CCN1C(=O)/C(=C/c2cc(C)n(-c3ccccn3)c2C)C(=O)NC1=S | -25% | ? | -8% | 50% | -2% | -3%
CC(C)c1ccc2oc(-c3ccc(NC(=O)c4cc5ccccc5o4)cc3)nc2c1 | 32% | -10% | 5%[12.3 µM] | -9% | 1% | -7%
COc1cc2c(cc1OC)-c1c(OC)c(OC)cc3c1[C@H](C2)[N+](C)(C)CC3 | ? | -1% | 1% | 50µM* | -35% | -22%
COC(=O)C1=C(C)NC(C)=C(C(=O)NCCCN2CCC(c3ccccc3)(c3ccccc3)CC2)C1c1ccc([N+](=O)[O-])cc1 (stereo not drawn) | · | · | 19% | · | ? | ·
O=C(Nc1cc[c]([Sb](=[O])([OH])[OH])cc1)c1ccccc1 | ? | · | · | · | 6.3µM* | 40µM*
CC(CCC(=O)O)C1CCC2C3C(=O)CC4CC(=O)CC[C@@]4(C)C3CC(=O)[C@]12C (stereo partly drawn) | · | · | 14% | · | -6%[60.1 µM] | ·
CN(C)C1C(=O)C(C(N)=O)=C(O)C2(O)C(=O)C3=C(O)c4c(O)cccc4C(C)(O)C3CC12 (stereo not drawn) | ? | -7% | · | 3.2µM* | ? | ?
Cc1ccc(-n2c(O)c(C=NCc3ccco3)c(=O)[nH]c2=S)cc1C | 20µM* | ? | 3% | ? | 40µM* | -10%
SMILES | Pol iota inh | POLH inh | TDP1 inh | Pol beta inh | POLK inh | FEN1 inh
O=C1C[C@@H](c2ccc(O)cc2)Oc2cc(O)cc(O)c21 | 11% | -14% | 0% | -19% | -2% | 6%
O=C(Cl)OCc1ccccc1 | · | · | 9% | · | · | ·
CCC(C)NC(=O)c1c(N)n(CCCOC)c2nc3ccccc3nc12 (stereo not drawn) | 23% | -11% | -8% | 16% | -13% | -24%
COP(=O)(OC)O/C(=C\Cl)c1cc(Cl)c(Cl)cc1Cl | · | · | 9% | · | · | ·
O=P(O)(O)/C=C(\Cl)c1ccccc1 | ? | 8% | 1% | -29% | -19% | 1%
CC[C@@H](CO)NC(=O)[C@H]1C=C2c3cccc4c3c(cn4C)C[C@H]2N(C)C1 | ? | ? | 11%[56.1 µM] | ? | ? | ·
CN1CCc2cc(O)cc3c2[C@H]1Cc1ccc(O)c(O)c1-3 | -20% | 5% | · | · | -6%[60.1 µM] | 79µM*!
COC(=O)C1=C(c2ccc(F)cc2OCc2ccccc2)C[C@@H]2CC[C@H]1N2C(=O)NCc1ccccc1 | 12% | -19% | 0% | · | -19% | -2%
COC(=O)C1=C(c2ccc(F)cc2OCc2ccccc2)C[C@@H]2CC[C@H]1N2C(=O)NCc1ccco1 | ? | 45µM* | 3% | · | ? | -18%
CCOc1ccc(N2C(=O)/C(=C/c3ccco3)C(=O)NC2=S)cc1 | -96% | -101% | · | 13µM* | 1.6µM* | ?
C=C1C(=O)OC2CC3(C)OC3CCC(C)=CC(OC(C)=O)C12 (stereo not drawn) | 5% | -14% | · | · | -2% | 1%
O=c1c2ccccc2nc(/C=C/c2cccnc2)n1Cc1ccccc1 | 2.8µM* | ? | 10µM* | 39% | -9% | 89µM*
N#CCc1ccccc1 | · | · | 8% | · | · | ·
Cc1ccc(O)cc1C | · | · | 5% | · | · | ·
C[C@H](N)[C@H](O)c1ccc(O)c(O)c1 | · | · | ? | · | 0.75µM* | ·
C[C@@H](N)[C@@H](O)c1ccc(O)c(O)c1 | · | · | ? | · | 1µM* | ·
c1ccoc1 | · | · | 15% | · | · | ·
Fc1ccc(C(OCCN2CCN(C/C=C/c3ccccc3)CC2)c2ccc(F)cc2)cc1 | · | · | 22% | · | 0%[19.4 µM] | ·
N#CC(C#N)=Cc1ccc(O)c(O)c1 | ? | 7.9µM*! | 5%[56.1 µM] | -12%[57.1 µM] | 11µM*! | 4%
C=C(C)[C@]12C[C@@H](C)[C@@]34OC(Cc5ccccc5)(O[C@@H]1[C@@H]3C=C(COC(=O)Cc1cc(OC)c(O)cc1I)C[C@]1(O)C(=O)C(C)=C[C@@H]41)O2 | · | · | 11% | · | ? | ·
O=C(O[C@@H]1Cc2c(O)cc(O)cc2O[C@@H]1c1cc(O)c(O)c(O)c1)c1cc(O)c(O)c(O)c1 | · | · | · | 0.45µM* | · | ·
CCN(N=O)C(N)=O | · | · | 8% | · | · | ·
Oc1cc(O)c2c(c1)OC(c1cc(O)c(O)c(O)c1)C(O)C2 (stereo not drawn) | · | · | 16µM* | · | 4µM* | ·
C#CCOCCOCCOCCNc1nc(N2CCN(C(=O)CCCCCCCCCCNC(=O)[C@H]([C@@H](C)CC)n3cc(CCCCN=C(N)N)nn3)CC2)nc(N2CCN(C(=O)CCCCCCCCCCNC(=O)[C@H](CO)n3cc(CCCCCN)nn3)CC2)n1 | ? | 79µM* | 15% | · | 12% | 25µM*
C/C=C1/C[N@@+]2(C)CC[C@]34C(=C(C=O)[C@H]1C[C@H]32)Nc1ccccc14 | · | · | -2% | · | -3%[19.4 µM] | ·
CN(C)[C@@H]1C(=O)C(C(N)=O)=C(O)[C@@]2(O)C(=O)C3=C(O)c4c(O)ccc(Cl)c4[C@@](C)(O)C3C[C@@H]12 (stereo partly drawn) | ? | -13% | -8% | ? | 79µM* | 45µM*
O=C1NC(=O)C(Nc2ccccc2)C(=O)N1 | 3.2µM* | 4% | · | · | -6% | 3%
